# Assay results published in PubChem BioAssay (NCI).
# About 83,000 compounds went through this panel and 20% of them were active in at least one assay; those are over-represented in the sample as a whole.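 The test compound was applied at a single concentration to cells in 96-well plates for 48 hours, and percent growth was recorded.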 Unmarked numbers belong to inactive results. The source made the active and inactive calls. The calls were made as follows: active = growth percent below 10; inactive = the rest.
# Tests used:
# Assay in all cases: NCI-60 one-dose screen, 48 h (100 = growth as untreated, 0 = no growth, -100 = all killed)
# Conditions in all cases: 10 µM unless noted
# SK-MEL-2 melanoma = system: SK-MEL-2 melanoma
# EKVX NSCLC = system: EKVX NSCLC
# UO-31 renal = system: UO-31 renal
# TK-10 renal = system: TK-10 renal
# ACHN renal = system: ACHN renal
# CAKI-1 renal = system: CAKI-1 renal
# CCRF-CEM leukemia = system: CCRF-CEM leukemia
# MOLT-4 leukemia = system: MOLT-4 leukemia
# SR leukemia = system: SR leukemia
# RPMI-8226 leukemia = system: RPMI-8226 leukemia
# OVCAR-8 ovarian = system: OVCAR-8 ovarian
# OVCAR-5 ovarian = system: OVCAR-5 ovarian
# OVCAR-4 ovarian = system: OVCAR-4 ovarian
# SK-OV-3 ovarian = system: SK-OV-3 ovarian
# IGROV1 ovarian = system: IGROV1 ovarian
# OVCAR-3 ovarian = system: OVCAR-3 ovarian
# HS 578T breast = system: HS 578T breast
# NCI/ADR-RES ovarian = system: NCI/ADR-RES ovarian
# A498 renal = system: A498 renal
SMILES,growth (SK-MEL-2 melanoma),growth (EKVX NSCLC),growth (UO-31 renal),growth (TK-10 renal),growth (ACHN renal),growth (CAKI-1 renal),growth (CCRF-CEM leukemia),growth (MOLT-4 leukemia),growth (SR leukemia),growth (RPMI-8226 leukemia),growth (OVCAR-8 ovarian),growth (OVCAR-5 ovarian),growth (OVCAR-4 ovarian),growth (SK-OV-3 ovarian),growth (IGROV1 ovarian),growth (OVCAR-3 ovarian),growth (HS 578T breast),growth (NCI/ADR-RES ovarian),growth (A498 renal)
Clc1nc(Nc2ccccc2)nc(Nc2ccccc2)n1,106%,106%,-80.6% (active),122%,98.9%,86.5%,91.7%,86.3%,45.8%,82.8%,112%,101%,86.1%,96.5%,91.9%,103%,121%,94.6%,–
S=c1[nH]cccc1-c1nnc2n1Nc1nc3ccccc3cc1CS2,104%,97.1%,70.2%,105%,93.3%,82.8%,–,104%,95.7%,99.2%,98%,96%,101%,82.1%,90.7%,105%,96.4%,98.2%,111%
Fc1ccc(-n2cc(COc3ncnc4sc5c(c34)CCCC5)nn2)cc1Cl,103%,94.1%,82.3%,113%,102%,92.7%,89%,98.8%,93.5%,–,96.7%,96.6%,99.7%,103%,91.9%,112%,104%,95.1%,–
c1ccc(CCSc2ncnc3nc[nH]c23)cc1,53.6%,73.4%,84.4%,–,90.7%,86.7%,–,92.4%,52.8%,82.1%,66.9%,114%,84.8%,–,–,116%,100%,99.2%,86.3%
C=Cc1cc[n+](CCCCCCCCCCCC)cc1,150%,105%,94%,137%,–,103%,87.9%,94.7%,97.2%,104%,112%,108%,133%,144%,104%,110%,108%,106%,94.9%
CC1(C)CCCN1CCCN1c2ccccc2Sc2ccc(Cl)cc21,117%,61.5%,42.3%,84.6%,61.8%,60%,41.7%,41.7%,35.7%,28.6%,95.8%,89.3%,53.2%,75.5%,60.2%,68.5%,76.6%,61%,61.7%
Clc1ccc(C2CC(c3cccc(Nc4ccncc4)c3)=NN2c2ccc(Cl)cc2)cc1 (configuration not stated),85.8%,72.3%,4.62% (active),50.5%,-66.6% (active),-59.6% (active),–,-5.2% (active),–,0.298% (active),-38.9% (active),65.4%,-14.5% (active),83.7%,7.44% (active),31%,54%,11.2%,72.1%
NC(=O)c1cccc(-c2cc(C(N)=O)ccc2Cl)c1,34.5%,35.7%,45.7%,51.2%,36.3%,31.8%,7.74% (active),26.9%,2.33% (active),14.3%,28.9%,–,58.6%,88.9%,49.3%,-0.229% (active),5.29% (active),19%,-5.64% (active)
COc1ccc(-c2nc(N/N=C/c3cccc(Br)c3)nc(N3CCOCC3)c2C#N)cc1,80.1%,90.2%,43.5%,90.8%,54.6%,59.6%,–,46.9%,-21.3% (active),35.8%,69.9%,111%,81.2%,97.1%,89.1%,74.6%,68%,83.3%,45.1%
COc1cc(C(=O)c2cnc(-c3ccc4cc[nH]c4c3)[nH]2)cc(OC)c1OC,35.8%,28.2%,11.4%,33.3%,15.5%,8.22% (active),5.89% (active),7.06% (active),6.26% (active),-0.63% (active),–,32.2%,39.3%,23.5%,26.3%,-34.2% (active),20.6%,8.52% (active),–
COc1ccc2nc(N=Nc3c(O)ccc4ccccc34)sc2c1,59.3%,17.8%,20.7%,69.1%,17.2%,–,31.3%,19.9%,16.6%,–,24.3%,55.3%,28.3%,38.2%,22.4%,34.9%,83%,9.35% (active),79%
COc1ccc(/C(=C\c2ccccc2)C(=O)O)cc1OC,98.3%,101%,88.9%,104%,94.8%,97.4%,–,108%,108%,102%,105%,87.5%,103%,105%,96%,104%,97%,93.8%,–
CNC(=O)Nc1ccc(-c2nc(N3CCOCC3)nc3c2cnn3C2CCOCC2)cc1,-23.8% (active),-24.3% (active),-23.5% (active),-38% (active),4.27% (active),-19.3% (active),23.8%,11.9%,–,8.13% (active),0.163% (active),1.59% (active),–,–,-27.6% (active),1.45% (active),-24.9% (active),4.44% (active),–
NC(=O)c1cccc(-n2ccc3cc(NC(=O)Nc4cc(C(F)(F)F)cc(C(F)(F)F)c4)ccc32)n1,76.6%,40.5%,47.4%,62.8%,39.9%,41.4%,53.7%,26.4%,44.3%,–,37.2%,72.4%,44%,73.7%,29.8%,39.1%,38.6%,41.8%,–
CCN(CC)CCOC(COc1cc(C)cc(C)c1)COc1cc(C)cc(C)c1,86.7%,53%,31.6%,48%,46.2%,40.1%,14.5%,13.5%,-20.8% (active),0.427% (active),58.6%,55.6%,50.9%,67.1%,12.6%,58.4%,61.6%,41.5%,28.4%
O=C(N/N=C/c1cccc(O)c1)c1ccccc1Nc1cccc(C(F)(F)F)c1,111%,69.9%,58%,97.5%,95.4%,36.9%,3.83% (active),–,–,87.5%,75%,92.3%,58.9%,78.4%,95.3%,62.1%,91.8%,83.4%,92.3%
CC(=O)N1c2ccccc2NC2=C(C(=O)N(C)C2(C)C)C1C (configuration not stated),8.92% (active),61.5%,82%,87.1%,97%,71.9%,20.7%,33.3%,16.7%,12.6%,65.8%,62.5%,55.2%,55.4%,39.6%,18.1%,20.4%,102%,–
COc1ccccc1/C=C1\Oc2cc(OCCCN3CCCC3)ccc2C1=O,102%,90.6%,77.9%,104%,–,77.8%,–,93.3%,46.9%,107%,93.7%,84.2%,89%,108%,92.3%,94.8%,83.7%,84.6%,77.3%
